# Assay results taken from PubChem BioAssay (NCATS).
# A number with no mark means an inactive call. Records with an inconclusive call do not appear. Where a call stands in place of a potency, no number is given. Activity calls are given as the source filed them. Calls follow the shape of the dose curve; as a rule, active = well fitted curve in the direction sought with a large enough effect; inconclusive = small, poorly fitted or top-dose-only effect, or another doubt; inactive = no such curve, though single readings can be large; an effect the other way counts as inactive or inconclusive.
# Tests used:
# [1] = target: Arylsulfatase A (Homo sapiens) (UniProt P15289); test: qHTS screen for enhancers of Arylsulfatase A (ASA1): LOPAC Validation Assay (AID 720538); also: potency is read from the fitted curve at half-maximal effect
# Summary of the method: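 MLD patient fibroblasts (SV40, ASA-I179S), 1536-well; adhere 6 hrs; cpd 48h, 37 degree C, 5% CO2; pNCS 0.5mM final in lysis buffer, 14h RT; stop 1N NaOH final; fluor. Ex525/Em598.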
# [2] = qHTS for compounds that reverse cellular toxicity of Amyloid beta (A-beta) peptide in yeast: LOPAC Validation Assay (AID 720559)
# Summary of the method: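 Medium dispensed, compounds pinned, A-beta yeast suspension added; plates held at 30 C for 48 hr; absorbance measured at 600 nm to gauge growth; values scaled between DMSO and FeCl3/clioquinol (equimolar) controls.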
# [3] = qHTS for Activators of Parkin Expression: LOPAC Validation Assay (NLuc Reporter) (AID 720572)
# Summary of the method: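 Neuronal line stably carrying a FLuc/NLuc coincidence reporter under the Parkin promoter, seeded 24 h, then dosed in 7-point series for 24 h at 37 C. NLuc luminescence read after FLuc; normalized to DMSO and positive control (100%).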
# [4] = qHTS for Activators of Parkin Expression: LOPAC Validation Assay (FLuc Reporter) (AID 720573)
# Summary of the method: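 Cells seeded, 24 h; compounds pinned, 7-pt dose response; 24 h at 37 C/5% CO2; volume reduced; FLuc reagent 10 min RT; luminescence read. Normalization: DMSO = 0, positive control = 100%.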
# [5] = target: T1, Hexokinase-4 (Homo sapiens) + Glucokinase regulatory protein (Homo sapiens) (UniProt P35557+Q14397); test: qHTS assay for inhibitors of recombinant human GCK-GKRP interaction: Diaphorase-coupled assay (AID 743205)
# Summary of the method: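 25 mM Hepes pH 7.6, 5 mM glucose, 0.4 mM ATP, 4 U/ml G6PDH; 10 nM each GST-GCK/FLAG-GKRP. Kinetic fluorescence read, 1/min × 30 min. Normalized: DMSO ± enzyme = max/min.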
# [6] = target: T1, Hexokinase-4 (Homo sapiens) + Glucokinase regulatory protein (Homo sapiens); test: qHTS assay for inhibitors of recombinant human GCK-GKRP interaction: ADP-Glo assay (AID 743206)
# Summary of the method: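 GST-GCK and FLAG-GKRP (15 nM each in the dispensed mix, with 2 uM S6P) react with 0.4 mM ATP and 5 mM glucose (final) in Hepes pH 7.6 for 60 min at room temperature. ADP is measured by ADP-Glo luminescence.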
# [7] = target: T1, Hexokinase-4 (Homo sapiens) + Glucokinase regulatory protein (Homo sapiens); test: qHTS assay for inhibitors of recombinant human GCK-GKRP interaction: HTRF assay (AID 743207)
# Summary of the method: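 5 nM GST-GCK + 5 nM FLAG-GKRP + 2 uM S6P, pH 7.1 buffer (25 mM Hepes, 2 mM MgCl2, 25 mM KCl, 1 mM DTT, Tween/BSA); pin-transferred cpd; anti-FLAG XL665/anti-GST K; 60 min RT; HTRF.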
# [8] = qHTS Assay for Identifying Gametocytocidal Compounds (AID 743244);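 also: actives lower the fluorescent signal which means gametocytes are killed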; conditions: P. falciparum 3D7 stage III-V gametocytes, alamarBlue, 72 h; max response: active compounds read low
# Summary of the method: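 In this qHTS viability screen, late-stage 3D7 gametocytes are incubated with compound for 72 h, then with alamarBlue for 24 h; reduced resorufin fluorescence marks killing.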
# T1 sequence (P35557 whole entry, looked up): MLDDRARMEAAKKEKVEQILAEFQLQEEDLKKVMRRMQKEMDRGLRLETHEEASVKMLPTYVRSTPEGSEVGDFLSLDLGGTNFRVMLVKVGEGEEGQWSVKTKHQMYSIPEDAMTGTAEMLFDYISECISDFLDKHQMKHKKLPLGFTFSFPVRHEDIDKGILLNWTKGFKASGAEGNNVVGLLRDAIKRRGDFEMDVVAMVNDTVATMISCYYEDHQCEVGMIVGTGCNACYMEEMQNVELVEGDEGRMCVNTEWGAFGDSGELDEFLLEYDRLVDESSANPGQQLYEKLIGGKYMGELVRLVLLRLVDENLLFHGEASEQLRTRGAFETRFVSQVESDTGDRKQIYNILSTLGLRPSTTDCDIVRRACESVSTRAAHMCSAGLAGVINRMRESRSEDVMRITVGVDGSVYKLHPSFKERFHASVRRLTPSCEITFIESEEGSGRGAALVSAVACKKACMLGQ
# T1 sequence (Q14397 whole entry, looked up): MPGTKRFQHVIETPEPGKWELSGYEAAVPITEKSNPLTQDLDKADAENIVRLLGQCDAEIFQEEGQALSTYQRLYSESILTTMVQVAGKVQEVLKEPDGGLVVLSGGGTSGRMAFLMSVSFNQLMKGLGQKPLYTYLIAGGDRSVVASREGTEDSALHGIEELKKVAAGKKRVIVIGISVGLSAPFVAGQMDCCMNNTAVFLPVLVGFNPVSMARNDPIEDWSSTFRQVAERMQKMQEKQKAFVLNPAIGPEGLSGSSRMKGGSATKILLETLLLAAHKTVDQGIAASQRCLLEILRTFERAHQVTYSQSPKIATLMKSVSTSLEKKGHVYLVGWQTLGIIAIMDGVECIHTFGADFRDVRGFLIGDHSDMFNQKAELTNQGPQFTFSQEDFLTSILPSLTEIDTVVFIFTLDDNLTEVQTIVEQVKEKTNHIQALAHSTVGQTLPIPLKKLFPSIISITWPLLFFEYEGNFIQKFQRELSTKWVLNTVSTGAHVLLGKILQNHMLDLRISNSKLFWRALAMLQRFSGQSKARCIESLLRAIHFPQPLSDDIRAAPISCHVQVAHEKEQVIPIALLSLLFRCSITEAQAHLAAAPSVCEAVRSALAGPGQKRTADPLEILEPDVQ
# Arylsulfatase A (Homo sapiens), sequence (P15289 whole entry, looked up): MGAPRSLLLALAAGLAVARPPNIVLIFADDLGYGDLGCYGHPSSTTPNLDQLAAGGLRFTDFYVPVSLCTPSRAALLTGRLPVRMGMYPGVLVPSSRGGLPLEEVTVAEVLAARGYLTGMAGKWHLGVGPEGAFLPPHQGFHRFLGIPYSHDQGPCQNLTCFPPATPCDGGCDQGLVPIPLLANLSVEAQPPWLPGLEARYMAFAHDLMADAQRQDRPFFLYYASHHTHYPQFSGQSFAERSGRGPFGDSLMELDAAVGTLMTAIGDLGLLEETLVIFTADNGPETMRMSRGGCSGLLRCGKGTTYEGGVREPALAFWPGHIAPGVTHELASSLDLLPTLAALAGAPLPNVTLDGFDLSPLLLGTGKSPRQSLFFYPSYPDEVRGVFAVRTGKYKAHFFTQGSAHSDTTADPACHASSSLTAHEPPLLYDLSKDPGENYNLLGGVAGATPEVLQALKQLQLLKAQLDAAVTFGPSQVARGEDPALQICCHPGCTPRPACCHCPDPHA
Compound,Potency [1],outcome [2],Potency [3],Potency [4],Potency [5],Potency [6],Potency [7],max response [8]
CCCCCCC/C=C\CCCCCCCCC(=O)O,inactive,inactive,inactive,inactive,inactive,inactive,inactive,37.6%
c1ccc(C2CN3CCSC3=N2)cc1 (stereo not given),inactive,inactive,inactive,inactive,inactive,inactive,inactive,
Nc1ccc(-c2nc3ccc(-c4nc5ccc(N)cc5[nH]4)cc3[nH]2)cc1,6.75 µM (active),inactive,inactive,inactive,inactive,,,
C=C1C(=O)O[C@@H]2[C@H]3O[C@]3(C)CCC=C(C)CC[C@@H]12,inactive,inactive,inactive,inactive,inactive,inactive,inactive,
Cc1nc2n(c(=O)c1CCN1CCC(c3noc4cc(F)ccc34)CC1)CCCC2O (stereo not given),inactive,inactive,inactive,inactive,inactive,inactive,inactive,7.08%
Cc1cccc(C2CN(C)CCc3c2cc(O)c(O)c3Cl)c1 (stereo not given),inactive,inactive,inactive,inactive,inactive,inactive,inactive,
OCC1NCC(O)C(O)C1O (stereo not given),inactive,inactive,inactive,inactive,inactive,inactive,inactive,29.9%
COc1cc(CC(=O)O)ccc1O,inactive,inactive,inactive,inactive,inactive,inactive,inactive,
CCCn1c(=O)c2[nH]c(C3CCCC3)nc2n(CCC)c1=O,inactive,inactive,inactive,inactive,inactive,inactive,inactive,13.8%
NCCCCN,inactive,inactive,inactive,inactive,inactive,inactive,inactive,15.5%
Cc1cc(Cn2cnc3c2C[C@@H](C(=O)O)N(C(=O)C(c2ccccc2)c2ccccc2)C3)ccc1N,inactive,inactive,inactive,inactive,inactive,inactive,inactive,-5.22%
COc1cc(CNC(=O)CCCCCCC(C)C)ccc1O,inactive,inactive,inactive,inactive,inactive,inactive,inactive,
CCCCCCCCCCCCCCCCCCOC[C@H](COP(=O)([O-])OCC[N+](C)(C)C)OC,inactive,inactive,inactive,inactive,inactive,inactive,inactive,10.4%
c1ccc2c(c1)CCC[C@H]2Nc1nc2ccccc2[nH]1,inactive,inactive,inactive,inactive,inactive,inactive,inactive,12.6%
CN1CCc2cc(Cl)c(O)cc2[C@@H](c2ccccc2)C1,inactive,inactive,inactive,inactive,inactive,inactive,inactive,34.1%
CCC(=O)N1CCN(C(=O)c2ccccc2)CC1,inactive,inactive,inactive,inactive,inactive,inactive,inactive,9.08%
C[C@H]1CC2C3CCC4=CC(=O)C=C[C@]4(C)[C@@]3(Cl)[C@@H](O)C[C@]2(C)[C@@]1(O)C(=O)CO (stereo not given in full),inactive,inactive,inactive,inactive,inactive,inactive,inactive,-6.5%
Nc1ccc(CCNc2ncnc3c2ncn3C2OC(CO)C(O)C2O)cc1 (stereo not given),inactive,inactive,inactive,inactive,inactive,inactive,inactive,12.3%
Cc1cccc(C(=O)NCN2CCN(c3ccccc3C#N)CC2)c1,inactive,inactive,inactive,inactive,inactive,inactive,inactive,20.6%
CSC(N)=NCCC[C@H](N)C(=O)O,inactive,inactive,inactive,inactive,inactive,inactive,inactive,9.52%
COC(=O)C(N)Cc1ccc(Cl)cc1 (stereo not given),inactive,inactive,inactive,inactive,inactive,inactive,inactive,4.72%
Cc1cc2c(cc1Cl)N(C(=O)Nc1ccnc3ccccc13)CC2,inactive,inactive,inactive,inactive,inactive,inactive,inactive,6.93%
Cn1cc(C(=O)OCC2CCN(CCNS(C)(=O)=O)CC2)c2ccccc21,inactive,inactive,inactive,inactive,inactive,inactive,inactive,28.9%
NC1(C(=O)O)CC1,inactive,inactive,inactive,inactive,inactive,inactive,inactive,4.84%
Cc1ccc2c(c1)C(N1CCN(C)CC1)=Nc1cccnc1N2,inactive,inactive,inactive,inactive,inactive,inactive,inactive,23%
COc1ccc(CCn2nnnc2C2(c3ccc(C)cc3)CC2)cc1,inactive,inactive,inactive,inactive,inactive,inactive,inactive,13.1%
